Data reported in PubChem BioAssay (NCATS).
Inconclusive results are not listed. Activity calls are given as the source filed them. Calls follow the shape of the dose curve; as a rule, active = well fitted curve in the direction sought with a large enough effect; inconclusive = small, poorly fitted or top-dose-only effect, or another doubt; inactive = no such curve, though single readings can be large; an effect the other way counts as inactive or inconclusive.

How the values were obtained:
[1] = qHTS for Inhibitors of Plasmodium falciparum (DD2) proliferation (AID 504314);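 also: parasite DNA measured by SYBR Green fluorescence after red cell lysis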; details: P. falciparum Dd2 in erythrocytes, SYBR Green growth, 72 h; series mostly up to 1.12 µM
How it was run: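 Erythrocytes infected with P. falciparum Dd2 (0.3% parasitemia, 2.5% hematocrit) exposed to compound 72 h at 37C, 5% CO2. Parasite DNA quantified by SYBR Green fluorescence after saponin/Triton lysis overnight; normalized to 0.29 uM artemisinin and DMSO.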

[2] = qHTS for Inhibitors of Plasmodium falciparum (GB4) proliferation (AID 504315); also: nearly all actives have a fitted effect of over 50% in size; details: P. falciparum GB4 in erythrocytes, SYBR Green DNA, 72 h; series mostly up to 6.7 µM
How it was run: (§1)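 Erythrocytes infected with P. falciparum line (0.3% parasitemia, 2.5% hematocrit final) incubated with compounds 72 h at 37 °C, 5% CO2; SYBR Green lysis buffer added, fluorescence read next day. Normalized to 0.29 uM artemisinin and DMSO.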

[3] = qHTS for Inhibitors of Plasmodium falciparum (7G8) proliferation (AID 504316); also: nearly all actives have a fitted effect of over 65% in size; details: P. falciparum 7G8 in erythrocytes, SYBR Green DNA, 72 h; series mostly up to 6.7 µM
How it was run: as §1

[4] = qHTS for Inhibitors of Plasmodium falciparum (HB3) proliferation (AID 504318); also: nearly all actives have a fitted effect of over 60% in size; details: P. falciparum HB3 in erythrocytes, SYBR Green DNA, 72 h; series mostly up to 7.21 µM
How it was run: as §1

[5] = qHTS for Inhibitors of Plasmodium falciparum (CP250) proliferation (AID 504320); details: P. falciparum CP250 in erythrocytes, SYBR Green DNA, 72 h; series mostly up to 6.7 µM
How it was run: as §1

Measured: Potency

COC(=O)CCCC1=CC2=CC(=O)C(C)(OC(=O)c3cccs3)C(=O)C2=CN1Cc1ccccc1 (stereo not given)
inactive: all assays above

COC(=O)C1=C(C(=O)OC)[C@@H]2N(Cc3ccccc3)c3ccccc3[C@@]23CCC(=O)N(CC2CCCCC2)C3=N1
inactive: all assays above

C=CCN1c2ccccc2[C@]23C[C@@H](C(=O)OC)N(C(=O)COCc4ccccc4)C2=NC(C(=O)OC)=C(C(=O)OC)[C@H]13
inactive: all assays above

CCN1C(=O)N[C@@H](c2cccc(F)c2)C(C(C)=O)=C1C
inactive: all assays above

CC(C)(C)OC(=O)NCCCC1=CC2=CC(=O)C(C)(OC(=O)c3cccs3)C(=O)C2=CO1 (stereo not given)
inactive: all assays above

COC(=O)CCC(=O)OC1(C)C(=O)C=C2C=C(C3CC3)N(CCN3CCOCC3)C=C2C1=O (stereo not given)
inactive: all assays above

COC(=O)[C@H]1[C@@H](C)N(Cc2ccccc2)C(=O)N[C@H]1c1cccc(C(F)(F)F)c1
inactive: all assays above

CCN1C(=O)N[C@@H](c2cccc(C(F)(F)F)c2)C(C(=O)OC)=C1C
inactive: all assays above

C=CCN1c2ccccc2[C@]23C[C@@H](C(=O)OC)N(C(C)=O)C2=NC(C(=O)OC)=C(C(=O)OC)[C@H]13
inactive: all assays above
